Screening data deposited in PubChem by several laboratories.
PLK1 PBD inh = Plk1 polo box domain binding inhibitors, primary screen, biochemical, fluorescence polarization; Serine/threonine-protein kinase PLK1 (Homo sapiens), P53350; Plk1 PBD phosphopeptide binding; inhibition, %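 (tested at about 20 µM)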; 0.13% of 97,000 active; AID 693, 2007; in the data active = inhibition above about 34%, passing the limit was not always enough
Target sequence (P53350 whole entry, looked up, the tested form may be a part): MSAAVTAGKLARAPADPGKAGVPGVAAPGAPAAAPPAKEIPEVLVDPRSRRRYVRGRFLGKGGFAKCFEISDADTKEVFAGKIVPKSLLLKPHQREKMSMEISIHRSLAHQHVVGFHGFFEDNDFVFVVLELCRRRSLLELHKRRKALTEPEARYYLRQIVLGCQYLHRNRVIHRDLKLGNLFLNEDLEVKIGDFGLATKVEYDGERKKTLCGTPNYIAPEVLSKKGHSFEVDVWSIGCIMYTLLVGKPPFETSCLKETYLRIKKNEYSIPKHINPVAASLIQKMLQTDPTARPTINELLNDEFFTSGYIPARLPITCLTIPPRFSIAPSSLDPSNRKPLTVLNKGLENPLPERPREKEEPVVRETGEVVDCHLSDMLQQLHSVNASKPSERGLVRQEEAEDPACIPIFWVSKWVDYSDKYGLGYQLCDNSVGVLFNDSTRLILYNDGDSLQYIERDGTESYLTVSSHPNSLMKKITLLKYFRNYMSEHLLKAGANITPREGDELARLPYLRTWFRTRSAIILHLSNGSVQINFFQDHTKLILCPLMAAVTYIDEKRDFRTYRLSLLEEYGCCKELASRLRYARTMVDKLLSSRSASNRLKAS
FAK blocker = FAK kinase inhibitors, primary screen, biochemical; Focal adhesion kinase 1 (Homo sapiens), Q05397; biochemical FAK kinase activity assay; inhibition, %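 (tested at 7 µM)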; 0.84% of 97,000 active;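 note: 0% = DMSO and 100% = reference compound high control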
PTPN22 inh 2 = PTPN22 phosphatase inhibitors, primary screen, biochemical, DiFMUP fluorescence, 2 µM. recombinant LYP catalytic domain. Tyrosine-protein phosphatase non-receptor type 22 (Homo sapiens), Q9Y2R2. AID 640, 2007. inhibition, % at 2 µM. 0.21% of 96,000 active;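 active = inhibition at 2 µM at or above a set limit, the screen mean plus 3 SD, cut at about 24% in these data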;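 note: 0% = DMSO with enzyme and 100% = enzyme fully blocked by orthovanadate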
EphB4 ephrin blk = EphB4-ephrin-B2 interaction antagonists, primary screen, biochemical, TNYL-RAW peptide probe, fluorescence polarization. inhibition, % at 7 µM. AID 720, 2007. Ephrin type-B receptor 4 (Homo sapiens), P54760. EphB4 LBD / TNYL-RAW-Alexa532 peptide. 0.15% of 97,000 active;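 active = inhibition above the screen-wide mean inhibition plus 3 SD, cut at about 15% in these data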;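 note: 0% = DMSO wells and 100% = excess unlabeled TNYL-RAW peptide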
PLK1 kinase inh = human PLK1 kinase inhibitors, primary screen, biochemical, TR-FRET. inhibition, % at 10 µM. 0.53% of 97,000 active. AID 619, 2007. recombinant PLK1 kinase, TR-FRET peptide phosphorylation. Serine/threonine-protein kinase PLK1 (Homo sapiens), P53350;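 active = inhibition of 50% or more in the single-concentration screen; inactive = inhibition below 50%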;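 note: 0% = DMSO max control and 100% = H-89 dihydrochloride min control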
LYP act = LYP phosphatase activators, primary screen, biochemical, DiFMUP fluorescence, 2 µM; Tyrosine-protein phosphatase non-receptor type 22 (Homo sapiens), Q9Y2R2; recombinant LYP; 0 = plate median, 100 = signal doubled; activation, % at 2 µM; 0.11% of 96,000 active; AID 697, 2007;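 active = activation at 2 µM above a set limit, the mean plus 5 SD, cut at about 37% in these data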
FAK inh conf = FAK kinase inhibitors, retest, confirmation, biochemical; shares compounds with FAK blocker; FAK kinase biochemical inhibition assay; inhibition, % at 7 µM; 28% of 750 active; AID 794, 2007
Starred values were filed as active, the others as inactive. The list is not random: actives were taken first. Their share in the collection is about 1.7%. Cut-off read from the data, not from the text of the source, unless noted: active = inhibition above about 19%; inactive = the rest.

`O=S(=O)(c1ccc(Oc2ccc(Br)cc2)cc1)N1CCOCC1` gave PLK1 PBD inh 0.0, FAK blocker -0.1, PTPN22 inh 2 1.4, EphB4 ephrin blk 5.6, PLK1 kinase inh -5.7 and LYP act -4.2.
Screening CCNC(=S)NNC(=O)c1ccccc1OC(F)F returned PLK1 PBD inh -5.9, FAK blocker -2.5, PTPN22 inh 2 -3.6, EphB4 ephrin blk 4.8, PLK1 kinase inh -10.0 and LYP act -0.6.
Screening COc1cc(C2CC(=O)c3cnc(N4CCN(Cc5ccccc5)CC4)nc3C2)cc(OC)c1OC (centres undefined) returned PLK1 PBD inh -8.9, FAK blocker 19.2*, PTPN22 inh 2 -4.9, EphB4 ephrin blk 5.2, PLK1 kinase inh -0.5, LYP act 6.2 and FAK inh conf 5.4.
Screening Nc1ncnc2nc(SCc3ccc(Cl)cc3Cl)[nH]c12 returned PLK1 PBD inh 8.7, FAK blocker 25.0*, PTPN22 inh 2 -3.0, EphB4 ephrin blk 1.8, PLK1 kinase inh 22.3, LYP act 1.6 and FAK inh conf 15.8.
`CC(=O)N1CCN(c2nc3cc4c(cc3nc2NS(=O)(=O)c2ccccc2)OCCO4)CC1` gave PLK1 PBD inh -13.2, FAK blocker 5.8, PTPN22 inh 2 -8.3, EphB4 ephrin blk -0.8, PLK1 kinase inh 2.2 and LYP act 5.8.
For O=C(CNC(=O)c1ccc([N+](=O)[O-])cc1)N/N=C\c1ccc(OC(=O)c2ccccc2)cc1 the results were PLK1 PBD inh 6.8, FAK blocker 24.9*, PTPN22 inh 2 3.5, EphB4 ephrin blk 2.2, PLK1 kinase inh -16.7, LYP act -4.8 and FAK inh conf 11.2.
CCOC(=O)C(C(=O)OCC)c1cc(Br)c2noc3c2c1C(=O)c1ccccc1-3 was read as PLK1 PBD inh -13.7, FAK blocker 14.8, PTPN22 inh 2 9.1, EphB4 ephrin blk -5.7, PLK1 kinase inh 2.5 and LYP act -11.0.
`Cc1nc2ccc(S(=O)(=O)N(C)CC(=O)NCc3ccc4c(c3)OCO4)cc2s1` gave PLK1 PBD inh 8.0, FAK blocker -5.5, PTPN22 inh 2 1.0, EphB4 ephrin blk 2.9, PLK1 kinase inh 6.0 and LYP act -1.6.
Cc1cc(C)nc(Sc2nc(Cl)nc(N(c3ccccc3)c3ccccc3)n2)n1 was read as PLK1 PBD inh -13.5, FAK blocker -4.3, PTPN22 inh 2 -1.9, EphB4 ephrin blk 0.0, PLK1 kinase inh -15.2 and LYP act 0.4.
For CCc1c(C)nc(SCC(=O)c2cccs2)c(C#N)c1C the results were PLK1 PBD inh 2.0, FAK blocker 30.4*, PTPN22 inh 2 -0.3, EphB4 ephrin blk 1.3, PLK1 kinase inh -10.5, LYP act 2.5 and FAK inh conf 25.9*.
CCC(C)(C)n1nnnc1C(C(C)C)N1CCSCC1 (centres undefined) was read as PLK1 PBD inh -7.2, FAK blocker -1.5, PTPN22 inh 2 -11.0, EphB4 ephrin blk 4.4, PLK1 kinase inh -4.9 and LYP act 11.6.
`C=CCn1c(P(=O)(O)c2ccccc2)nc2ccccc21` gave PLK1 PBD inh 4.7, FAK blocker 34.7*, PTPN22 inh 2 4.1, EphB4 ephrin blk 3.5, PLK1 kinase inh -14.4, LYP act -2.0 and FAK inh conf 23.6*.
`O=c1cc(-c2ccccc2)[nH]c2ccccc12` gave PLK1 PBD inh 1.1, FAK blocker 5.1, PTPN22 inh 2 8.7, EphB4 ephrin blk -2.3, PLK1 kinase inh -7.5 and LYP act -9.2.
CCOC(=O)c1sc2c(c1C)C(c1cccs1)C1=C(CCCC1=O)N2 (centres undefined) was read as PLK1 PBD inh -7.2, FAK blocker 23.7*, PTPN22 inh 2 -13.4, EphB4 ephrin blk 2.3, PLK1 kinase inh -13.1, LYP act 14.1 and FAK inh conf 19.1*.
`CCOC(=O)c1c(N)nn(C(=O)C(C)(C)C)c1-c1ccccc1` gave PLK1 PBD inh -10.2, FAK blocker 4.5, PTPN22 inh 2 -0.3, EphB4 ephrin blk 4.3, PLK1 kinase inh -8.7 and LYP act -0.8.
CCOc1ccc(C2C(C#N)=C(N)Oc3cc(C)n(CCN(C)C)c(=O)c32)cc1OCC (centres undefined) was read as PLK1 PBD inh 11.6, FAK blocker 0.8, PTPN22 inh 2 3.8, EphB4 ephrin blk -0.6, PLK1 kinase inh -1.1 and LYP act -8.6.
`CNc1cccccc1=S` gave PLK1 PBD inh 20.9, FAK blocker 43.6*, PTPN22 inh 2 -1.3, EphB4 ephrin blk -8.7, PLK1 kinase inh -14.2, LYP act -0.5 and FAK inh conf 0.8.
For CCCOc1ccc(/C=N/NC(=O)c2ccc(Cn3cc([N+](=O)[O-])cn3)o2)cc1 the results were PLK1 PBD inh 18.9, FAK blocker 23.9*, PTPN22 inh 2 13.1, EphB4 ephrin blk -0.3, PLK1 kinase inh -14.0, LYP act -11.0 and FAK inh conf 18.5.
`O=C(Nc1ccccc1)c1ccccc1CC[N+](=O)[O-]` gave PLK1 PBD inh -4.8, FAK blocker -0.9, PTPN22 inh 2 7.9, EphB4 ephrin blk 2.4, PLK1 kinase inh -5.9 and LYP act -3.6.
Screening Cc1cc(C)c(Cc2c(C)nc3c(C(=O)NCc4ccco4)cnn3c2C)c(C)c1 returned PLK1 PBD inh 8.2, FAK blocker 2.6, PTPN22 inh 2 4.9, EphB4 ephrin blk -1.4, PLK1 kinase inh -15.0 and LYP act -4.7.
For Cc1nc(-c2ccccc2)sc1-c1nc(-c2ccncc2)ncc1S(=O)(=O)c1ccccc1 the results were PLK1 PBD inh 17.4, FAK blocker -2.6, PTPN22 inh 2 -0.7, EphB4 ephrin blk -4.5, PLK1 kinase inh -19.9 and LYP act 0.0.
CCOc1ccc2[nH]c(=O)c(CN(Cc3nnnn3Cc3ccco3)C3CCCCC3)cc2c1 was read as PLK1 PBD inh -16.4, FAK blocker 38.6*, PTPN22 inh 2 10.0, EphB4 ephrin blk 6.3, PLK1 kinase inh -0.4, LYP act -12.0 and FAK inh conf 0.0.
`CCC1=NC(c2ccccc2OC)N(O)C1(C)C` (centres undefined) gave PLK1 PBD inh 13.7, FAK blocker -0.9, PTPN22 inh 2 5.8, EphB4 ephrin blk -12.3, PLK1 kinase inh -13.4 and LYP act -5.8.
`N#Cc1cccc(NC(=O)CSc2ccc3c4c(cccc24)C(=O)c2ccccc2-3)c1` gave PLK1 PBD inh -14.3, FAK blocker 27.3*, PTPN22 inh 2 11.2, EphB4 ephrin blk 8.6, PLK1 kinase inh -20.5, LYP act -8.7 and FAK inh conf 21.8*.
For O=C(COc1ncnc2scc(-c3ccc(Cl)cc3)c12)NCc1ccco1 the results were PLK1 PBD inh 6.2, FAK blocker 3.8, PTPN22 inh 2 3.5, EphB4 ephrin blk -3.2, PLK1 kinase inh 24.5 and LYP act 0.2.
